# ELG1 DNA repair: inhibitors of ELG1-dependent DNA repair in HEK293T cells; HEK293T ELG1-luciferase reporter, luminescence, 16 h; DNA damage induced by 5-fluorouridine; Potency, µM (doses to about 46.1 µM), without a hit: at the highest dose activity change, negative = inhibition, actives largely listed as inhibitors; hit rate 2.3% among 330,000; further: potency means the concentration at half of the fitted maximal effect; nearly all actives have a fitted effect of over 55% in size
#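 Overnight (16 hr) co-exposure of 2,000 cells/well to 5-fluorouridine and compound at 37 °C preceded detection. Luciferase was quantified via ONE-Glo luminescence; loss of signal denotes inhibition.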
# HT1080 IDH1KD tx: toxicity to HT-1080 IDH1 knockdown cells (counter line); HT-1080 IDH1 knockdown viability, ATP luminescence, 48 h; Potency, µM (series often up to 46.1 µM), for the others: at the highest dose activity, negative = toxicity, usual class: cytotoxic; hit rate 2% among 360,000; AID 686971;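 further: potency means the concentration at half of the fitted maximal effect; 0% = DMSO wells and -100% = cell-free medium wells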
#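 HT-1080-IDH1KD cells (IDH1 knocked down), 750/well in RPMI with 5% FBS, treated with compound 48 h at 37 degrees C. Viability by CellTiter-Glo luminescence, normalised to DMSO and no-cell wells; concentration-response curves classed.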
# IL-1B inflam inh: inflammasome signaling inhibition, IL-1 beta readout. THP-1 LPS/ATP IL-1B secretion, AlphaLISA, 16 h; hits give low values. hit rate 4.7% among 360,000. activity change, % at 57.5 µM; in the data active means activity change below about -50%; inconclusive means mostly about -30% to -49%
#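 Secreted IL-1B measured by AlphaLISA bead assay after 16 h compound exposure of THP-1 cells; compounds (final up to 57.5 uM) added 1 h before LPS (250 ng/mL) and ATP (1.25 mM) stimulation; lower signal means less secretion.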
# HT1080NT lethal: kills 2HG-producing HT-1080-NT fibrosarcoma cells. HT-1080-NT fibrosarcoma viability, CellTiter-Glo ATP luminescence, 48 h. Potency, µM (doses to about 46.1 µM), inactives show top-dose activity, negative = less viability, most hits filed as cytotoxic. hit rate 1.6% among 360,000;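 further: NT is the 2HG producing partner of a matched IDH1 knockdown line; potency means the concentration at half of the fitted maximal effect; 0% = DMSO-treated cells and -100% = media-only wells without cells; nearly all actives have a fitted effect of over 55% in size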
#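 Fibrosarcoma NT cells, 750 per well in 5% FBS RPMI, were exposed to compound for 48 hours. Viability: CellTiter-Glo luminescence.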
# DT40 TDP1 CPT: growth inhibition of DT40 Tdp1-/-;hTDP1 cells with camptothecin (screen for TDP1 inhibitors); chicken DT40 Tdp1-/-;hTDP1 cells + 20 nM CPT, ATP luminescence, 48 h; hit rate 12% among 420,000; Potency, µM (highest dose often 46.2 µM), for the others: at the top dose activity change, negative = growth inhibition, most hits filed as inhibitors; further: potency means the concentration at half of the fitted maximal effect; nearly all actives have a fitted effect of over 55% in size
#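 Chicken DT40 Tdp1-/- cells complemented with human TDP1, 400 cells/well, exposed to compounds plus 20 nM camptothecin for at least 48 h at 37 C; viability read as ATP content by CellTiter-Glo luminescence.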
# TDP1 cell noCPT: qHTS for Inhibitors of human tyrosyl-DNA phosphodiesterase 1 (TDP1): qHTS in cells in absence of CPT | DT40 Tdp1-/- hTDP1 cells, no CPT, ATP luminescence, 48 h | Potency, µM (titrated, usually from 46.2 µM), inactives show top-dose activity change, negative = growth inhibition, usual class: inhibitors | hit rate 15% among 420,000; further: potency means the concentration at half of the fitted maximal effect; nearly all actives have a fitted effect of over 55% in size
#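 Cells were dispensed at 400 per well, compounds added by pin tool, plates incubated ≥48 hr at 37 °C, then CellTiter-Glo added for 30 min at room temperature before luminescence reading. Line: DT40 Tdp1-/- complemented with hTDP1; camptothecin omitted.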
# Starred values were filed as active, the others as inactive; ? = inconclusive; nt = not tested or not shown; [ ] = another dose, or the depositor's remark. In the library only some 19% were active in any assay of this set; here they are far more common. Unless noted, the call rests on the fitted dose curve; in most records, active means well fitted curve in the direction sought with a large enough effect; inconclusive means small, poorly fitted or top-dose-only effect, or another doubt; inactive means no such curve, though single readings can be large; an effect the other way counts as inactive or inconclusive. Unless noted, on the % scale 0 is the no-effect control and ±100 the full control effect.
SMILES,ELG1 DNA repair,HT1080 IDH1KD tx,IL-1B inflam inh,HT1080NT lethal,DT40 TDP1 CPT,TDP1 cell noCPT
O=C(Cc1cc(=O)[nH][nH]1)N/N=C/C(Cl)=C/c1ccccc1,2%,6%,4,5%,-8%,5%
Cc1ccc(S(=O)(=O)N2CC3(O)CN(C(=O)OC(C)C)N(C(=O)OC(C)C)CC3(OC(=O)Nc3c(C)noc3C)C2)cc1 (centres undefined),nt,10%,-16,11%,?,?
COCCCn1c(-c2ccco2)nc2ccccc2c1=O,-2%,2%,5,-3%,-19%,-29%
O=C(NC1CCCCC1)C(c1ccncc1)N(C(=O)c1csnn1)c1ccccc1 (centres undefined),7%,17%,5,0%,10%,-16%
O=C(N/N=C/c1ccc(-c2cccc(C(F)(F)F)c2)o1)c1ccccc1O,?,-3%,0,-1%,10µM*,8.2µM*
CCOC(=O)COn1c(=O)c(-c2ccco2)[n+]([O-])c2ccccc21,5%,13%,-69*,11%,-15%,-3%
Cc1ccc(N2C(=O)[C@@H]3CSC(c4ccc(Cl)cc4)N3C2=O)cc1 (some centres undefined),nt,nt,nt,nt,2%,-20%
COC(=O)c1ccc(-c2noc(CN(Cc3nccn3C)C(C)C)n2)cc1,-4%,-5%,20,5%,13µM*,?
COc1ccc(-c2cc(-c3nc4ccccn4c3NCc3ccccc3)ccc2OC)cc1,2.3µM*,?,-56*,?,?,?
Cc1ccc(Cn2ccn(Cc3ccc(C)cc3)c(=O)c2=O)cc1,nt,nt,nt,nt,-3%,-10%
CC(C)(C)c1ccc(OCC(=O)N/N=C/c2cc(Br)ccc2OC(=O)c2ccco2)cc1,?,7%,43,8%,4.6µM*,4.1µM*
O=C(COC(=O)Cc1n[nH]c(=O)c2ccccc12)Nc1c(Br)cc([N+](=O)[O-])cc1Br,nt,-1%,58,-1%[9.24 µM],-21%,6%
Cc1c(Br)c([N+](=O)[O-])nn1C(C)C(=O)N1CCc2ccccc2C1 (centres undefined),?,-2%,-8,-2%,-14%,-20%
Cn1nc(C(C)(C)C)cc1C(=O)N1CCCCC1c1cc(C(=O)Nc2ccccc2)no1 (centres undefined),nt,2%,-19,-4%,21µM*,23µM*
Cc1ccc(Cn2c(=N)c(C(=O)NCC3CCCO3)cc3c(=O)n4cccc(C)c4nc32)cc1 (centres undefined),-2%,1%,-55*,0%,7.3µM*,9.2µM*
O=C(NC(Cc1ccccc1)C(=O)O)/C(=C/c1ccc(Br)cc1)NC(=O)c1ccc(Br)o1 (centres undefined),-15%,13%,-1,-4%,-4%,17%
Cc1ccc(S(=O)(=O)N2C[C@H]3n4c(=O)ccc(=O)n4C[C@H](OC(=O)NCC4CCCCC4)[C@@]3(O)C2)cc1,nt,?,-109*,21µM*,2.6µM*,3.7µM*
O=C(O)c1ccc(S(=O)(=O)NCC2CCCO2)cc1 (centres undefined),13%,-1%,6,9%,17%,7%
CC(C)N(Cc1ccccc1)S(=O)(=O)c1cccs1,-8%,-1%,41,4%,-27%,26µM*
CCS(=O)(=O)N1CCN(C2CCC(c3ccccc3)CC2)CC1 (centres undefined),-15%,nt,nt,nt,nt,nt
CCOc1cc(N2CCOCC2)c(OCC)cc1NC(=O)CN1CCCC1,0%,5%,13,7%,10%,-5%
Cc1ccc2c(c1)c1c3n2CCN=C3CCC1,-14%,-4%,-96*,-1%,-25%,-29%
CCOC(=O)c1[nH]c2c(c1Cc1ccccc1)C(=O)CC(c1ccccc1)C2 (centres undefined),nt,nt,nt,nt,18µM*,21µM*
CC(C)c1cc(N2CCN(C(=O)c3ccco3)CC2)n2c(nc3ccccc32)c1C#N,-19%,-4%,-15,-1%,15µM*,21µM*
O=C(CSc1nc2cc3ccccc3cc2[nH]1)Nc1cccc(C(F)(F)F)c1,nt,nt,nt,nt,18µM*,21µM*
SMILES,ELG1 DNA repair,HT1080 IDH1KD tx,IL-1B inflam inh,HT1080NT lethal,DT40 TDP1 CPT,TDP1 cell noCPT
C[n+]1ccccc1COc1ccc(C(C)(C)C)cc1,-12%,-23%,-5,-10%,2.1µM*,2.3µM*
CCOc1ccccc1N(C)C(=O)c1cc(S(=O)(=O)NCc2ccc(C)cc2)ccc1F,nt,nt,nt,nt,18µM*,21µM*
COC(=O)c1sccc1S(=O)(=O)Nc1ccc(N2CCCCC2)cc1,?,-13%,-7,-11%,?,16µM*
COc1ccc([C@H]2/C=C\CN(C(=O)C3CC3)[C@@H](C)C(=O)N2Cc2ccc(F)cc2)cc1,nt,20%,23,9%,23µM*,12µM*
COCCNC(=O)C1(C)CCCN(C(=O)c2ccc(C)c(F)c2)C1 (centres undefined),nt,14%,7,18%,-29%,-3%
COc1cccc(C2CC(=O)Nc3cc4c(cc32)OCCO4)c1OC (centres undefined),nt,nt,nt,nt,21µM*,18µM*
COc1ccc2c(c1)CC(C)C/C2=N\NC(=O)c1ccco1 (centres undefined),7%,-8%,-5,1%,0%,?
O=C(NC1CCCC1)c1cccc(S(=O)(=O)N2CCCC2)c1,-2%,-1%,14,-2%[9.24 µM],-6%,6%
CCOc1ccccc1N1CC(C(=O)Nc2cc(Cl)ccc2-n2cncn2)CC1=O (centres undefined),4%,-8%,5,-13%,-16%,-20%
O=C(COC(=O)Cc1c[nH]c2ccccc12)Nc1c(Cl)cccc1C(F)(F)F,8%,0%,33,2%,9%,-5%
COc1ccc(CCN2CCCn3c2nc2c3c(=O)[nH]c(=O)n2C)cc1OC,-13%,18µM*,54,?,26µM*,7.3µM*

# High-throughput results from PubChem BioAssay.
